An excerpt weighted towards active compounds, which were near 0.9% of everything screened.
MazEF act = activators of E. coli MazEF toxin-antitoxin RNase; FAM/BHQ RNA-DNA oligo cleavage fluorescence, 5 h; activation, % at 20 µM; hit rate 0.32% among 350,000; AID 504720; in the data active = activation above about 50%
Target sequence (P0AE70 whole entry, looked up): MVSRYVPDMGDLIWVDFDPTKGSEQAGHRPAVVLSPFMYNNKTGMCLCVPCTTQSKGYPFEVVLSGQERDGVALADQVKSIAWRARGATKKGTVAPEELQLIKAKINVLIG
PriA SSB inh = inhibitors of Klebsiella pneumoniae PriA binding to SSB C-terminal tail; AlphaScreen SSBct-PriA binding, biotinylated peptide; inhibition, % at 33 µM; hit rate 0.6% among 430,000; AID 1272365; in the data active = inhibition mostly above about 37%, no sharp cut-off; inactive = mostly below about 20%
SARS 3CLpro inh = SARS-CoV 3CLpro protease inhibition. P0C6X7. recombinant SARS-CoV 3CLpro, quenched FRET peptide cleavage. inhibition, % at 6 µM. hit rate 0.14% among 290,000; in the data active = inhibition above about 12%
Y pestis TopoI = inhibitors of Yersinia pestis topoisomerase I. Y. pestis Topo-I cleavage product accumulation, plate reader. activity, % at 10 µM. hit rate 0.064% among 360,000. AID 504884; in the data active = activity above about 50%, passing the limit was not always enough
Numbers stand for hits; – = inactive; · = no result shown; + = active, no number.

SMILES	MazEF act	PriA SSB inh	SARS 3CLpro inh	Y pestis TopoI
CCOC(=O)c1c(C)c(C(=O)Nc2ccccc2)c(C)n1CC	–	–	–	–
CC(N)C(=O)Nc1nc(-c2ccccn2)cs1 (configuration not stated)	·	–	·	·
COc1ccc(OC)c(-c2cc(C3CCN(c4ncccc4[N+](=O)[O-])CC3)[nH]n2)c1	–	65.0	–	–
Cc1cccc(-n2ccnc2SCC(=O)Nc2ccc([N+](=O)[O-])cc2)c1C	·	51	·	·
O=C(NCc1ccc2c(c1)OCO2)C12CN(Cc3ccccc3)CC1C(c1cccc([N+](=O)[O-])c1)=NO2 (configuration not stated)	–	42.8	–	–
O=C1NC(Cc2ccccc2)c2nc3ccccc3c(=O)n2-c2cc3ccccc3cc21 (configuration not stated)	–	·	·	51.0
O=[N+]([O-])c1cc(S(=O)(=O)NC2=NCCCCC2)ccc1NCC1CCCCC1	–	40.8	–	–
CCOc1ccc2ncc(S(=O)(=O)c3ccccc3)c(N3CCN(c4cccc(C)c4C)CC3)c2c1	·	–	·	·
COc1ccc(Cn2cc[nH]c2=S)cc1	·	–	·	·
C[C@](O)(CNC(=O)C(=O)Nc1cccc(C(F)(F)F)c1)c1ccc(-c2ccccc2)cc1	·	–	·	·
NCCOc1ccc(-c2ccccn2)nn1	·	154.0	·	·
Cn1nc(C(F)(F)F)cc1-c1ccc(/C=C(\C#N)C(=O)c2ccccc2)s1	781.5	–	–	–
Cc1ccc(C)n1CC(=O)Nc1nc(-c2ccccn2)cs1	·	100	·	·
O=C(CSc1ncnc2scc(-c3ccccc3)c12)Nc1nsc(-c2ccccc2)n1	·	–	·	·
CCCCC(CC)COC(=O)c1ccccc1C(=O)OCC(CC)CCCC (configuration not stated)	–	–	·	60.8
Cc1oncc1C(=O)NCCn1ccnc1-c1ncccn1	·	46	·	·
O=C(OCc1ccccc1)N1CCC2CC1c1c(Cl)cccc12 (configuration not stated)	–	–	·	59
Nc1ccccc1-c1nc2ccccc2s1	–	–	–	–
Cc1ccc(NC(=O)C2C3CCCCC32)cc1[N+](=O)[O-] (configuration not stated)	–	40.6	–	–
COc1ccc(C(=O)N(C)C2(C)CCS(=O)(=O)C2)cc1 (configuration not stated)	·	–	·	·
Brc1cc(-c2ccccn2)nc(-c2ccccn2)c1	·	58	·	·
O=[N+]([O-])c1ccc(Sc2cccc[n+]2[O-])c2nonc12	104	·	–	–
COc1ccccc1Cn1ccnc1SCC(=O)NCc1ccc(F)cc1	·	–	·	·
CCCC(CCC)=NNc1ccc(S(=O)(=O)Nc2ccccc2OC)cc1[N+](=O)[O-]	–	41	–	–
O=C(NC(=S)NC1CCS(=O)(=O)C1)c1ccc([N+](=O)[O-])cc1 (configuration not stated)	·	–	·	·
SMILES	MazEF act	PriA SSB inh	SARS 3CLpro inh	Y pestis TopoI
CSc1cccc2cccnc12	·	75	·	·
N#C/C(=C\C1=C(N2CCOCC2)C(=C/c2cccc([N+](=O)[O-])c2)/CC1)C(=O)Nc1ccccc1F	+	–	–	–
O=C(NCCn1ccnc1-c1ncccn1)c1ccccc1Cl	·	78	·	·
O=C(CN1NC2=CCSCC2=CC1=O)Nc1nc(-c2ccccn2)cs1	·	–	·	·
Cc1ccccc1NC(=O)NCc1cc(-c2ccncc2)n(C2CCCC2)n1	·	–	·	·
O=C(Nc1nnc(-c2ccco2)o1)C1CC(=O)N(c2ccccc2)C1 (configuration not stated)	·	65	·	·
Cc1ccc2c(c1)cc(CN(Cc1ccc3c(c1)OCO3)C(=O)c1cnccn1)c1nnnn12	–	–	–	–
CC(C)C(=O)Nc1nc(-c2ccccn2)cs1	·	74	·	·
CCSc1nc(NC(C)C)c2cnn(CCNC(=O)c3c(-c4ccccc4Cl)noc3C)c2n1	·	–	·	·
Cc1onc(-c2ccccc2Cl)c1C(=O)Nc1cnc(N(C)C)nc1	·	–	·	·
COc1ccc(NC(=O)CSc2n[nH]c(-c3ccccc3)n2)cc1	·	–	·	·
O=c1[nH]cc(I)c2cccnc12	·	–	·	·
CCOc1cc(/C=C2/C(=N)N3C(=NC2=O)SN=C3S(=O)(=O)C(C)C)ccc1OC(=O)c1ccco1	62	–	–	–
Oc1ccccc1-c1nncn1-c1ccccc1	·	–	·	·
Oc1ccccc1C1=Nc2ccccc2N=C(c2ccco2)C1	56	–	–	–
O=c1[nH]c(=O)n(-c2ccc(F)cc2)c(O)c1C=C1C=Nc2ccccc21	·	–	·	·
COc1ccc(-c2cc(C(=O)Nc3cc(C)nn3-c3ccccc3)no2)cc1	–	–	–	–
Cc1cc(C)cc(C(=O)Nc2nnc(N=Cc3ccc(Br)s3)s2)c1	·	71.0	·	·
O=[N+]([O-])c1ccccc1NC1CCN(Cc2ccccc2)CC1	–	–	–	–
COCCN1CCCc2ccc(NS(=O)(=O)c3ccc(OC)cc3)cc21	·	–	·	·
COc1ccc2[nH]cc(S(=O)(=O)c3ccc(F)cc3)c(=O)c2c1	–	104	–	–
CCCS(=O)(=O)NCCNc1ccc(Nc2cccc(C)n2)nn1	·	–	·	·
CCn1c(C)c(/C=N/Nc2nc3ccccc3s2)c2ccccc21	–	·	–	–
CC(=O)c1sc(NC(=O)c2ccc(N3C(=O)CCC3=O)cc2)nc1C	·	–	·	·
O=C(COc1cccc2cccnc12)N1CCc2ccccc2C1	–	–	–	–
SMILES	MazEF act	PriA SSB inh	SARS 3CLpro inh	Y pestis TopoI
O=c1c2ccccc2c(C=NCc2ccccn2)c(O)n1-c1ccccc1	162.2	–	–	–
Oc1[nH]c2ccccc2c1C=Nc1nccs1	·	–	·	·
N#C/C(=C/c1ccc(N2CCOCC2)o1)c1nc2ccccc2[nH]1	428.0	–	–	–
COc1cc2nc3n(c(=O)c2cc1OC)-c1cc2ccccc2cc1C(=O)NC3CC(C)C (configuration not stated)	–	·	·	–
S=C(Nc1cccnc1)N1CCc2ccccc21	–	–	–	–
C(#Cc1ccccc1)C[N+]1(CC#Cc2ccccc2)CCCCC1	57	–	–	–
NC(CO)C(=O)NNCc1ccc(O)c(O)c1O (configuration not stated)	223	–	–	–
O=C(c1ccc(N2CCCCC2)c([N+](=O)[O-])c1)N(Cc1ccccc1)c1ccccn1	–	52.1	–	–
CCc1ccc(S(=O)(=O)N=C2C=C(Nc3ccc(O)cc3)C(=O)c3ccccc32)cc1	·	95	·	·
O=C(Cn1nc(-c2ccccc2)c2sc(N3CCCCC3)nc2c1=O)OCc1ccccc1	·	–	·	·
COc1cc(/C=C2/C(=N)N3C(=NC2=O)SN=C3S(=O)(=O)C(C)C)ccc1OC(=O)c1ccco1	–	–	–	–
C#CCSc1nnnn1-c1ccc(Br)c(C)c1	–	82.6	–	–
Nc1c(C(=O)Nc2ccccc2)sc2nc3c(c(-c4ccco4)c12)CCC3	87	–	–	–
COc1cccc2cc(C(=O)NCCn3ccnc3-c3ncccn3)oc12	·	46	·	·
O=C1CC(c2ccc(O)c(O)c2)Oc2cc(O)cc(O)c21 (configuration not stated)	–	–	·	–
CC(=O)NCCc1nc2ccccc2n1Cc1ccccc1	–	97	–	–
CCN1C(=O)c2cccc3c(NC(=O)c4ccc5c(c4)OCCO5)ccc1c23	94.8	–	–	–

Assay outcomes (PubChem)
